Bead autofluor = compound fluorescence in toxin protease inhibitor counterscreen. fluorescence intensity (no concentration beside the values). AID 624483. 360,000 tested, 3.1% active. compound autofluorescence counterscreen, microsphere flow cytometry; hits give high values; in the data active = fluorescence intensity above about 16000; inconclusive = no clear call, values can overlap the other calls
Mtb FBA inh = inhibits M. tuberculosis FBA enzyme | AID 588726 | inhibition, % at 1 µM | P9WQA3 | purified M. tuberculosis FBA, fluorescence read-out | 360,000 tested, 2.3% active; in the data active = inhibition above about 27%;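 note: 0% = vehicle and 100% = reference inhibitor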
Anthrax LF prot = inhibitors of Bacillus anthracis lethal factor protease; AID 588501; multiplex microsphere protease cleavage assay, LF; inhibition, % at 10 µM; 360,000 tested, 0.12% active; P15917; note: plate controls were buffer without enzyme for full effect and enzyme alone for no effect
Target sequence (P15917 whole entry, looked up): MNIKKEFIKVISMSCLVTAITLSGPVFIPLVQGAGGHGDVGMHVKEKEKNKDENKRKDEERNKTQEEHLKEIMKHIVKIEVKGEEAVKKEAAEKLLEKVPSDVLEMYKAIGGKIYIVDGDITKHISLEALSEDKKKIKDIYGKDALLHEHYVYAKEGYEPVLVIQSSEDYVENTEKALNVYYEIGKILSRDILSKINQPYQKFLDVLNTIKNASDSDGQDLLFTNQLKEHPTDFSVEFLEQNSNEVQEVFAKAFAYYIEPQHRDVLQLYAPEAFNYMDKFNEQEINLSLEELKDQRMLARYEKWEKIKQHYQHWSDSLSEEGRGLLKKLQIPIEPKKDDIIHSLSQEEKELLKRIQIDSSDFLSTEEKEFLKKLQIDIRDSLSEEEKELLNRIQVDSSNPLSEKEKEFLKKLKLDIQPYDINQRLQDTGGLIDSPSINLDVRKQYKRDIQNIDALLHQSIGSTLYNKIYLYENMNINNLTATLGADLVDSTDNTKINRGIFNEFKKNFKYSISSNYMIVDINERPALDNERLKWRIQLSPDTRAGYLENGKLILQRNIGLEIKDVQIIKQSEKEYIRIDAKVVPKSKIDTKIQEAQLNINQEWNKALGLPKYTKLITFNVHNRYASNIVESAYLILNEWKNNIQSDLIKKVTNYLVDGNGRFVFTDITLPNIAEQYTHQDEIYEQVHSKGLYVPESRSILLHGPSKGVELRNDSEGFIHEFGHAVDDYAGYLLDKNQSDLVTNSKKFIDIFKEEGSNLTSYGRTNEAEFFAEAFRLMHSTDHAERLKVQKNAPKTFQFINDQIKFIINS
BoNT F protease = blocks Botulinum neurotoxin F light chain protease | AID 588497 | Multiplex microsphere protease cleavage assay, flow cytometry | 360,000 tested, 0.22% active | inhibition, % at 10 µM; in the data active = inhibition above about 35%, passing the limit was not always enough; inconclusive = no clear call, values can overlap the other calls; note: plate controls were buffer without enzyme for full effect and enzyme alone for no effect
GDH-TPI inh = counter-screen for M. tuberculosis FBA inhibitors: GDH-TPI coupled enzymes; 360,000 tested, 1.2% active; inhibition, % at 4.8 µM; GDH-TPI coupled enzyme counterscreen, NADH absorbance; AID 588335; in the data active = inhibition above about 30%;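 note: 0% = DMSO wells and 100% = wells lacking the enzyme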
BoNT A protease = blocks Botulinum neurotoxin A light chain protease; 360,000 tested, 0.17% active; AID 588499; multiplex microsphere protease substrate cleavage, flow cytometry; inhibition, % at 10 µM; note: plate controls were buffer without enzyme for full effect and enzyme alone for no effect
* marks the source's active call; other numbers are inactive results; ? = inconclusive; · = no result shown; + = active, no number. An excerpt weighted towards active compounds, which were near 6.7% of everything screened. Cut-off read from the data, not from the text of the source, unless noted: active = inhibition above about 30%; inconclusive = no clear call, values can overlap the other calls; inactive = below that.

SMILES	Bead autofluor	Mtb FBA inh	Anthrax LF prot	BoNT F protease	GDH-TPI inh	BoNT A protease
COc1ccc(CC(=O)OCC(=O)NC(=O)NC23CC4CC(CC(C4)C2)C3)cc1	24237*	-3	-1	-1	-6	-1
O=C(c1cncc(Br)c1)N1CCCc2ccccc21	3511	2	5	4	18	1
CCN(CCCNC(=O)C1CCC(=O)N1Cc1ccccc1Cl)c1cccc(C)c1 (stereo not drawn)	30276*	1	-4	-25	3	-17
COc1cc2c(cc1NC(=O)C(C)N1CCN(S(=O)(=O)c3ccccc3[N+](=O)[O-])CC1)oc1ccccc12 (stereo not drawn)	16091	0	0	3	11	1
COc1cc(/C=N/NC(=O)c2ccncc2)cc2c1OCO2	3050	-1	-11	3	17	0
CCN(CC)CCNC(=O)C1CCN(S(=O)(=O)c2c(C)noc2/C=C/c2ccccc2F)CC1	·	1	·	·	15	·
CC(NC(=O)Cc1ccccc1)C(c1ccccc1)N1CCOCC1 (stereo not drawn)	3851	2	-3	-1	0	0
COc1ccc(C(=O)NN)cc1COc1ccc(Br)cc1	19591*	-2	0	-4	-7	0
COCC(C)NC(=O)c1cc2c(ccc3ccccc32)oc1=O (stereo not drawn)	3156	+	9	4	9	0
Cn1cccc1/C=N/NC(=O)c1cc(-c2cccs2)nc2ccccc12	1926	19	-1	-6	31*	-1
Nc1nonc1-c1nc2ccccc2n1CC(=O)N/N=C/c1ccc(-c2ccccc2C(=O)O)o1	4346	2	-5	0	42*	-1
O=C1[C@@H]2[C@H](Cc3ccc(O)cc3)N[C@]3(C(=O)Nc4ccccc43)[C@@H]2C(=O)N1c1ccc(F)cc1	9543	4	15	2	1	-1
O=S(=O)([O-])C/C(=C\c1ccc(Cl)cc1)c1cc[n+](CCO)cc1	5194	-1	-13	1	14	0
Cc1nn(-c2ccccc2)c2sc(-c3nnc(SCC(=O)O)o3)cc12	10674	101*	2	-6	17	1
CCOc1ccc(S(=O)(=O)N2CCCCC2)cc1NC(=O)CN1C(=O)NC(CC)(c2ccccc2)C1=O (stereo not drawn)	5579	-1	3	-1	2	0
O=C(/C=C/c1ccc(F)cc1)Nc1ccc2[nH]c(=O)[nH]c2c1	4476	2	-2	-1	42*	0
CCCNC(=O)Cn1sc2nc(C)cc(C)c2c1=O	4297	6	-7	-5	3	1
CCCCCC(=O)Nc1c(-c2cccs2)c(=O)c2ccccc2n1C	16847*	2	2	-1	21	-1
COc1ccc(-c2ccc3c(c2)c(C#Cc2ccsc2)c(-c2cc(OC)cc(OC)c2)n3C)cc1	2684	5	-3	12	11	1
O=C(Cc1ccccc1)Nc1nonc1NC(=O)c1ccccc1	4129	0	-6	?	0	0
CCOc1ccc(NC(=O)CN(C)C(=O)CCCc2c[nH]c3ccccc23)cc1OCC	6785	0	-2	-3	-1	-2
Cc1nc2ccc(NC(=O)c3ccc(N4C(=O)CCC4=O)cc3)cc2s1	4535	4	-2	3	-1	0
CC(C)OC(=O)c1cccnc1SCC(=O)N(C)c1ccccc1	8409	3	3	4	23	-1
COc1ccc(C(=O)Nn2cc3c(c2-c2ccccc2)c(=O)n(C)c(=O)n3C)cc1	20615*	0	-1	1	6	0
CCOC(=O)c1c(-c2ccccc2)nc2ccc(C)cn12	19967*	2	2	0	4	?
SMILES	Bead autofluor	Mtb FBA inh	Anthrax LF prot	BoNT F protease	GDH-TPI inh	BoNT A protease
Cc1cc([N+](=O)[O-])nn1CC(=O)NNC(=S)Nc1ccc(Cl)cc1	23664*	0	-2	-3	-6	-2
CCOc1cc2c(cc1/C=C/C(=O)O)OC(C)C2 (stereo not drawn)	4226	148*	-2	6	-1	-1
CCOc1ccccc1CN1CCN(Cc2cn(C)nc2-c2ccccc2)CC1CCO (stereo not drawn)	3260	3	-2	-6	-1	1
O=C(CSc1ncn[nH]1)c1ccc2c(c1)OCCO2	10824	2	0	-4	10	0
CCOC(=O)c1sc(=S)n(-c2ccccc2Cl)c1C	·	3	·	·	39*	·
COc1cc(/C=C/c2ccc3cccc([N+](=O)[O-])c3n2)ccc1OCC(=O)O	4336	-3	1	4	45*	0
CCC(=NCCc1c[nH]c2ccccc12)c1c(O)n(-c2ccc(C)cc2)c(=O)[nH]c1=O	2098	0	0	-2	12	0
O=C(N/N=C/c1ccccn1)c1[nH]c2ccc([N+](=O)[O-])cc2c1-c1ccccc1	4633	-2	-2	-4	41*	-1
O=c1[nH]c(CSc2nnc(-c3ccccc3)n2C2CCCCC2)nc2ccccc12	22043*	-2	0	3	16	3
NC(=O)C1(Nc2ccccc2)CCCC1	3744	1	3	1	-9	0
COc1ccc(Br)cc1/C=N/Nc1ccccn1	3052	1	-6	7	20	-1
CN(C)c1ccc(/C=N/NC(=O)c2nnn(-c3nonc3N)c2CN2CCCCCC2)cc1	6638	0	-14	-13	21	0
CCN1CCCC1CNC(=O)c1cc2c(C)nc3ccccc3c2o1 (stereo not drawn)	17361*	12	-6	9	2	7
CCN1c2ccccc2NC2C1C(C(C)=O)C(=O)N2c1ccc(Cl)cc1 (stereo not drawn)	19587*	6	9	4	8	20
Cc1ccc(CN2C(=O)CCC2C(=O)NCc2ccccc2Cl)cc1 (stereo not drawn)	4494	0	0	-1	-2	0
CC(=O)c1c(C)[nH]c(C(=O)CSc2nnc(-c3cccs3)n2Cc2ccccc2)c1C	11137	-1	-2	-7	5	0
Cc1cc(O)c(C(C)C)cc1NC1=NS(=O)(=O)c2ccccc21	16315*	2	-2	-3	13	-1
O=C(Cn1nc(-c2ccc(Cl)cc2)ccc1=O)NCCN1CCOCC1	6149	1	-2	-2	6	-1
c1ccc(Cn2nc(-c3ccccc3)nc2-c2ccccc2)cc1	2085	0	-3	5	8	1
Cc1cc(C)cc(C(=O)O/N=C(\N)c2ccc(Br)cc2)c1	20148*	0	-12	6	-4	5
O=C(O)c1cc(N/N=C/c2ccc(N3CCOCC3)s2)ccc1Cl	10990	-3	2	-4	22	2
O=C(NCCCN1CCOCC1)c1cc(-c2ccc(Br)cc2)on1	18589*	6	-16	14	-1	15
Cc1cc2oc(C(=O)N(Cc3ccco3)C3CCS(=O)(=O)C3)cc(=O)c2cc1Cl (stereo not drawn)	23579*	-1	3	3	13	0
CCCc1cc(-n2cnc3ccccc32)n2c(nc3ccccc32)c1C#N	9071	5	5	9	10	4
